# Marburg entry inh: blocks Marburg virus binding to or entry into cells; Marburg virus pseudotyped entry inhibition, cell reporter; 300,000 tested, 1.8% active; Potency, µM (doses to about 37.8 µM), for inactives: at the top dose activity change, negative = inhibition, hits mostly inhibitors; calls by dose curve; tested in HEK293 cells; further: potency means the concentration at half of the fitted maximal effect; on the % scale 0 is the no-effect control and ±100 the full control effect
# VACV mCherry inh: inhibitors of vaccinia virus infection (mCherry reporter signal) | AID 720579 | Vaccinia virus mCherry reporter infection, fluorescence | Potency, µM (doses to about 36.5 µM), for the others: at the highest dose activity change, negative = inhibition, most hits filed as inhibitors | 310,000 tested, 0.63% active; calls by dose curve; tested in A549 cells; further: potency means the concentration at half of the fitted maximal effect; on the % scale 0 is the no-effect control and ±100 the full control effect; nearly all actives have a fitted effect of over 35% in size
# Vaccinia Venus: vaccinia inhibition (Venus reporter). Vaccinia virus Venus reporter expression, fluorescence. Potency, µM (titrated, usually from 36.5 µM), without a hit: at the top dose activity change, negative = inhibition, most hits filed as inhibitors. 330,000 tested, 0.46% active; calls by dose curve; tested in A549 cells; further: potency means the concentration at half of the fitted maximal effect; on the % scale 0 is the no-effect control and ±100 the full control effect; nearly all actives have a fitted effect of over 30% in size
# LASV entry inh: Lassa virus entry inhibition; Lassa virus pseudotype entry inhibition, cell reporter; Potency, µM (highest dose often 37.9 µM), for inactives: at the top dose activity change, negative = inhibition, most hits filed as inhibitors; 300,000 tested, 1.2% active; AID 540256; calls by dose curve; tested in HEK293 cells; further: potency means the concentration at half of the fitted maximal effect; on the % scale 0 is the no-effect control and ±100 the full control effect; nearly all actives have a fitted effect of over 50% in size
# CHX counter: counter-screen for Shiga toxin inhibitors: cycloheximide protein synthesis inhibition | cell reporter, cycloheximide protein synthesis inhibition counterscreen | max response, % | 300,000 tested, 12% active; in the data active means max response mostly above about 13%, no sharp cut-off; inactive means mostly below about 14%; further: read at 38.3 µM for the half of the compounds with a filed dose; 0% is about no effect
# Shiga inhibitor: inhibitors of Shiga toxin in Vero cells; inhibition, % at 38.7 µM; AID 2315; 290,000 tested, 9.2% active; Vero cells, Shiga toxin protein synthesis inhibition reporter; in the data active means inhibition mostly above about 28%, no sharp cut-off; inactive means mostly below about 43%; further: 0% is about no effect
# An asterisk follows results filed as active; i = inactive; ? = inconclusive; / = not tested or not shown; + = active, no number; [ ] = remark or other dose. The entries come from a sample that favours hits as a whole.
SMILES,Marburg entry inh,VACV mCherry inh,Vaccinia Venus,LASV entry inh,CHX counter,Shiga inhibitor
O=C(NCc1ccco1)Nc1ccc2nsnc2c1,?,-9%[1.46 µM],-6%,?,30*,42
O=C(/C=C/c1ccc(F)cc1)c1ccc(N2CCOCC2)cc1,15%[46.1 µM],i,-18%,42%,4,14
CC1(C)CN(C2CCCCC2)C(=O)[C@@H]1CC(=O)Nc1ccccc1,/,/,/,2%[46.1 µM],/,/
CCc1ccccc1NC1c2ccccc2C(=O)N1c1cc(C)ccn1 (configuration not stated),/,i,8%,/,1,25
COCCn1c(=NC(=O)c2cc(-c3cccs3)nc3ccccc23)sc2cc(S(N)(=O)=O)ccc21,9.2µM*,?,?,?,1,-1
Clc1cc(Cl)cc(C2=N[C@@H](Cc3ccccc3)CO2)c1,/,/,/,/,6,i
Cc1c(C(=O)NCCc2ccccc2)oc2ccc(S(=O)(=O)N3CCOCC3)cc12,18%,-9%,-4%,?,15*,15
COc1cc(C=NNc2ccccc2[N+](=O)[O-])cc(OC)c1OC,/,i,-5%,/,/,/
c1ccc(Oc2cc(-n3cccn3)ncn2)cc1,?,-15%,-1%,5%,54*,74*
O=C(Cc1ccccc1)n1nc(-c2ccco2)nc1SCc1ccccc1,?,/,/,12%,28*,42
COc1cc(NCCCn2cnc3c(OC)ncnc32)cc(OC)c1OC,/,-11%,-9%,/,/,/
CCc1nc2oc3ccccc3c(=O)c2cc1C(=O)OC,?,-9%,-5%,-7%,24*,51*
C#CCN(Cc1ccc(OC)cc1)S(=O)(=O)C=C,/,?,28µM*,/,/,/
Cc1ncc(CO)c(/C=N/NC(=S)Nc2ccc(F)cc2)c1O,14µM*,?,-26%,?,-1,11
CC(=O)N1CCN(c2ccc(NC(=O)c3ccc(C(C)(C)C)cc3)cc2)CC1,?,-20%,?,?,32*,45*
Cc1nc(NC(=O)CN2CCC(O)(c3ccc(F)cc3)CC2)sc1C,/,/,/,/,17*,47*
Cc1ccc(S(=O)(=O)N(C)Cc2cc3ccccc3[nH]c2=O)cc1,-11%,/,/,6%,6,-4
CCn1cc(Br)c(C(=O)Nc2ccc(Cl)c(Cl)c2)n1,17%,/,/,?,21*,35*
CCOc1cc(/C=C(\C#N)C(=O)Nc2cccc(C(=O)O)c2)ccc1OCc1ccccc1Cl,8%[46.1 µM],-10%,-6%,10%[46.1 µM],10,16
O=c1cc(/C=C/c2cccs2)[nH]c2ccccc12,4.1µM*,/,/,6.5µM*,18,52
Cc1[nH]c(=O)[nH]c(=O)c1/C=N/NC(=O)[C@@H](N)CC(C)C,/,/,/,/,16*,30
COc1ccccc1Nc1nnc(SCC(=O)N2CCCC2)s1,24%,-12%,-10%,23%,33*,86
CN(c1ccccc1)S(=O)(=O)c1ccc(NC(=O)c2cc(=O)c3ccccc3o2)cc1,0%[46.1 µM],-8%,-2%,-21%[46.1 µM],/,/
O=C(NCC1CCC2(CCN(Cc3c[nH]c4ccccc34)CC2)O1)C1CCOCC1 (configuration not stated),/,2%,-2%,/,/,/
Cc1cc(C(=O)COc2ccccc2C(N)=O)c(C)n1C1CC1,/,/,/,/,40*,106
SMILES,Marburg entry inh,VACV mCherry inh,Vaccinia Venus,LASV entry inh,CHX counter,Shiga inhibitor
O=C1c2ccccc2C(=O)C1(CO)c1ccc(OC(F)F)cc1,/,/,/,/,53*,27*
Cc1ccc(C)c(Sc2ccc(NC(=O)CCl)cc2)c1,?,/,/,?,-1,-14
Cc1ccc(NC(=O)CCc2nnc3n(C)c(=O)c4sccc4n23)cc1C,0%[46.1 µM],-6%,3%,6%[46.1 µM],/,/
Cc1cccc(N(Cc2ccc(Cl)cc2)S(C)(=O)=O)c1,?,-3%,-9%,-15%,-3,-14
CN(c1ccccc1)S(=O)(=O)c1cccc(NC(=O)CSc2nncs2)c1,?,-12%,-19%,10µM*,-2,-3
O=C(N/N=C/c1ccc[nH]1)c1ccc(O)cc1,?,i,-5%,?,28*,101*
Cc1cc(C)n2ncc(C(=O)NCc3cccnc3)c2n1,3%,/,3%,-3%,11,11
C[C@H]1[C@@H](c2ccccc2)Oc2ccc(Cl)cc2S(=O)(=O)N1Cc1cccc(Cl)c1,/,/,/,1%[46.1 µM],/,/
CCOC(=O)[C@@H]1[C@H]2COc3cc(OC)ccc3[C@@H]2N2C(=O)N(c3ccc(Cl)cc3)C(=O)[C@]12C,/,0%,-16%,/,/,/
COCCN(C(=O)Cc1cccs1)C(C(=O)NC1CCCC1)c1cc(OC)c(OC)c(OC)c1 (configuration not stated),2%[46.1 µM],-10%,-8%,-24%,49*,111*
CC(C)CCNC(=O)CN1C(=O)COc2ccc(S(=O)(=O)N3CCOCC3)cc21,3%[46.1 µM],-3%,10%,-7%[46.1 µM],/,/
N#Cc1ccc(OCC(=O)N/N=C2\CCc3ccccc32)cc1,9%,-21%,-15%,-7%,6,5
CCn1cc(/C=C/C(=O)Nc2ccc(C)cc2Br)cn1,11%,-17%,-6%,?,29*,+
N#CCn1nnc(-c2ccc3c(c2)OCO3)n1,5%,/,/,8%,34*,40
Cc1cccc2c1cnn2C(=O)Nc1ccccc1Br,?,i,-1%,?,2,12
O=C(Nc1cccnc1)c1ccc(NC(=O)c2ccco2)cc1,-12%[46.1 µM],-18%,-4%,0%,19*,61
Cc1c(C(=O)OCC(=O)N(C)c2ccccc2)cccc1[N+](=O)[O-],21%[14.2 µM],-18%,-11%,1%,-3,-5
CC(=O)c1cccc(NC(=O)c2ccc3c(c2)CCCC3)c1,/,/,/,/,53*,57*
COC(=O)c1ccccc1-c1cc(C)cc2c1OC(CNC(=O)C1CCCO1)C2 (configuration not stated),/,-20%,-18%,/,/,/
COCCCN1C(=O)c2ccc(C(=O)Nc3ccc(OC)cc3)cc2C1=O,2%,-3%,-8%,?,15*,38
Cc1cc(C)nc(NC(=O)c2cccs2)c1,/,/,/,/,21*,/
COc1ccc(/C=N/OCC(=O)NCC(C)C)c(OC)c1,12%[46.1 µM],-13%,-19%,-14%[46.1 µM],-1,-4
